Data published in PubChem BioAssay AID463229 (Broad Institute, 2010).
The campaign covered roughly 2,300 compounds. About 2,100 (91%) were called active.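 Rule for the calls: active = compounds raising the signal whose fitted half-maximal concentration is at or below their top tested dose (cut at about 25 µM in these data); inconclusive = flat fit at 30 to 70% activity, or a poor fit; inactive = the rest.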 So high a share suggests a set chosen from earlier hits. These entries were drawn from the full list. A call without a number means that no potency is given here. Potency and affinity values are given separately.

assay: cytokine-free beta-cell viability effect – INS-1E rat cells, ATP luminescence, cherry pick, counter-screen for beta-cell apoptosis protection project, dose response (AID 463229); conditions: INS-1E rat beta cells, no cytokines, CellTiter-Glo ATP, 48 h; series mostly up to 26 µM

Compound	outcome
CC(=O)Oc1ccc(N(C(C)=O)S(=O)(=O)c2cccs2)c2ccccc12	inactive
Cc1ccc(O)c(CNc2cccc3cccnc23)c1	inactive
Cc1nc(C(F)(F)F)c(C(=O)N/N=C(\N)c2ccccn2)s1	inactive
COc1ccc(/C=C/C(=O)NC(=S)Nc2ccccc2C(=O)NC2CCCCC2)cc1	inactive
O=C1CSC(c2ccccc2F)N1 (stereo unspecified)	inactive
CC(=O)c1c(C)[nH]c(C(=O)CN2CCN(S(=O)(=O)c3ccccc3)CC2)c1C	inactive
CCOc1ccc(-n2c(=O)[nH]cc(C(=O)Nc3ccc(OC)c(OC)c3)c2=O)cc1	inactive
CCCOc1ccc(C(=O)C(CN2CCOCC2)c2ccccc2)cc1 (stereo unspecified)	inactive
CC(NC(=O)C1CCC(C(=O)NC(C)c2ccccc2)CC1)c1ccccc1 (stereo unspecified)	inactive
CC(=O)c1ccccc1OCCOCCOc1ccccc1C(C)=O	inactive
Cc1cc(C)c2c(C)[nH]nc2n1	inactive
O=C(c1ccccc1)C(CCC(CN1CCOCC1)C(=O)c1ccccc1)CN1CCOCC1 (stereo unspecified)	inactive
CC(=O)SC1CC(=O)N(c2c(C)cccc2C)C1=O (stereo unspecified)	inactive
COc1ccccc1/C=N\Nc1cc(C)nc(-n2nc(C)cc2C)n1	inactive
O=C(Nc1ccc(Nc2ccncc2)cc1)c1ccc(Nc2ccnc3ccc([N+](=O)[O-])cc23)cc1[N+](=O)[O-]	inactive
O=c1c(Cl)c2oc3ccccc3nc-2c2ccccc12	inactive

Compound	outcome
CCN(CC)c1ccc(N=C2C(=O)Nc3ccccc32)cc1	inactive
O=C1CSC(c2cccnc2)N1CC1CC1 (stereo unspecified)	inactive
Cc1ccccc1NC(=S)Nc1cccc2cnccc12	inactive
COc1ncnc(OC)c1S(=O)(=O)Nc1ccc(C(F)(F)F)cc1	inactive
Cc1ccccc1Cn1ccc(=NCc2ccccc2)cc1	inactive
Cc1ccc(S(=O)(=O)N2CCCCC2c2cccnc2)c(C)c1C (stereo unspecified)	inactive
Cc1ccc(Oc2nc(-c3ccccn3)nc3ccccc23)cc1	inactive
Nc1ccc(N2CCCCC2)cc1N1CCCCC1	inactive
CC(=O)Oc1c(Cl)cc(N(C(C)=O)S(=O)(=O)c2ccccc2)c2ccccc12	inactive
O=C(COC(=O)Cn1cnc2ccccc2c1=O)Nc1ccc2c(c1)OCO2	inactive
CC(C)OCCCNC(=S)N1CCC(C(=O)c2ccc(Cl)cc2)CC1	inactive
CC(C)(C)n1[nH]c2c3c(ccc2c1=O)C(=O)c1ccccc1C3=O	inactive
CCCCC[n+]1ccn(C2=C([O-])c3ccccc3C(=O)/C2=N\S(=O)(=O)c2ccccc2)c1	inactive
CCCCN(C)CCNC(=O)c1cc2c(-c3ccccc3F)nn(C)c2s1	inactive
CC(C(c1cccs1)c1c(N)n(C)c(=O)n(C)c1=O)[N+](=O)[O-] (stereo unspecified)	inactive
